A3A deaminase = human APOBEC3A DNA deaminase inhibition | recombinant A3A, FAM/TAMRA ssDNA deamination fluorescence | actives 0.41% (n = 330,000) | inhibition, % at 20 µM | AID 493011;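 active = at least 40% inhibition at 20 µM here, with at most 30% in a related deaminase screen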;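 also: plate controls were A3A with DMSO for no effect and wells lacking A3A enzyme for full effect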
Target sequence (P31941 whole entry, looked up): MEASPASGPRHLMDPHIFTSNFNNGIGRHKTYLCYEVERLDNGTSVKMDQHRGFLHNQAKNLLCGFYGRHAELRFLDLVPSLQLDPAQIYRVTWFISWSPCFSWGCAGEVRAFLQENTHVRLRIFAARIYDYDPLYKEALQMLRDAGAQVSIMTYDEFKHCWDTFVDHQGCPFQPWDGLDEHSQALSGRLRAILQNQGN
MIN6 prolif = inducers of beta-cell replication in MIN6 cells; actives 0.29% (n = 330,000); AID 2380; MIN6 cells proliferation, ATPlite luminescence, 48 h; cells starved in 0.2% serum; 100% = growth in 10% serum; proliferation, % at 10 µM;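 active = compounds whose signal lies at least 3.5 SD above the mean of all wells on their plate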;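 also: 0% = DMSO-treated cells in low-serum medium and 100% = 10% serum control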
Bfl-1 A1 inh = inhibitors of the anti-apoptotic protein A1, read as caspase activation. actives 0.066% (n = 330,000). MEF A1-2A-BIM cells, Caspase-Glo 3/7 luminescence, 3 h; percent of clofoctol response, vehicle zero. caspase activation, % (no concentration beside the values);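 active = over half of replicate activation scores above 10%, or exactly half above 10 with the replicate mean above 10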
A3G deaminase = APOBEC3G (human) deaminase inhibition; Q9HC16; recombinant A3G, ssDNA deamination FAM/TAMRA fluorescence; inhibition, % at 20 µM; actives 0.28% (n = 330,000); AID 493012;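 active = inhibition of at least 40% at 20 µM, with no more than 30% in the related APOBEC3A deaminase screen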;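 also: plate controls were DMSO wells with A3G for no effect and wells lacking A3G enzyme for full effect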
Target sequence (Q9HC16 whole entry, looked up): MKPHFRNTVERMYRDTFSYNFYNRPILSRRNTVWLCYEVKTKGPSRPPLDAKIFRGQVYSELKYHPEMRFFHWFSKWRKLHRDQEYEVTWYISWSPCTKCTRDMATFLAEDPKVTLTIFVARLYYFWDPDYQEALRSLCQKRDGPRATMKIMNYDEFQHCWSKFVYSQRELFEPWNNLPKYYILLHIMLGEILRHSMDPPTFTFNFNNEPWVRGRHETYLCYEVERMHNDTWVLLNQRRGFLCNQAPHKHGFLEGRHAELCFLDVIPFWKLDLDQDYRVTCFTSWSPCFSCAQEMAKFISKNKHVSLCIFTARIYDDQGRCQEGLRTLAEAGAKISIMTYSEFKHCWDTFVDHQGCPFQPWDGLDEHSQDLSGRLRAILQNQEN
APOBEC3A confirm = confirmation of human APOBEC3A DNA deaminase inhibitors. shares compounds with A3A deaminase. recombinant A3A, ssDNA deaminase UDG fluorescence assay. inhibition, % at 20 µM. actives 63% (n = 1,400). AID 493151;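 active = inhibition reaching a set limit, 80% of the first screen's cutoff, at 20 µM in any replicate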;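 also: plate controls were DMSO wells with A3A for no effect and wells lacking A3A enzyme for full effect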
UDG ctr A3A = UDG inhibition in APOBEC3A counter-screen; UDG counterscreen, FAM/TAMRA uracil oligo fluorescence; 1,000 tested, under 10 active; shares compounds with A3A deaminase; inhibition, % at 20 µM; call rule not given here
Numbers without * were called inactive; nt = not tested or not shown. Most compounds without a hit are left out; they make up all but 1.1% or so of the library.

SMILES | A3A deaminase | MIN6 prolif | Bfl-1 A1 inh | A3G deaminase | APOBEC3A confirm | UDG ctr A3A
CCOC(=O)c1ccc2c(c1)N(C)C(=O)c1ccccc1S2 | 57* | -1 | -1 | 13 | 82* | -3
Cc1n(Cc2ccccc2)c2ccccc2[n+]1Cc1ccccc1 | -6 | -4 | 1 | -7 | nt | nt
Cc1ccc2[nH]cc(/C=C/c3cc[n+](C)cc3)c2c1 | 49* | -5 | 0 | -14 | 67* | -8
CCCCn1c(N)c(N(CC(C)C)C(=O)C2CC(=O)N(Cc3ccco3)C2)c(=O)[nH]c1=O (stereo not drawn) | 5 | -3 | 1 | -8 | nt | nt
Cc1ccc(CN2C(=O)N/C(=C\c3cccn3-c3cccc(C(=O)O)c3)C2=O)cc1 | 79* | -1 | 0 | 27 | 80* | -3
O=C1CCCN1C(=O)CSc1ccc2ccccc2n1 | -6 | 2 | -1 | -8 | nt | nt
CC(C)C1Nc2ccc(C(=O)O)cc2C2C=CCC21 (stereo not drawn) | 40* | -2 | 0 | 28 | 42* | 6
COc1ccc(C(=O)NCCc2ccc(C(F)(F)F)cc2)cc1S(=O)(=O)N1CCOCC1 | -3 | -3 | 1 | -6 | nt | nt
CCSc1nnc(NC(=O)CCN2C(=O)C3CCCCC3C2=O)s1 (stereo not drawn) | 1 | 0 | -1 | -6 | nt | nt
O=C(c1cc([N+](=O)[O-])ccc1N1CCOCC1)N1CCN(c2ccc([N+](=O)[O-])cc2)CC1 | 56* | 2 | -1 | 6 | 5 | nt
Cc1cccc(C)c1NC(=O)CN(C)CC(=O)Nc1cc(Cl)ccc1C#N | 2 | 0 | 1 | 2 | nt | nt
COC(=O)C(=CC(=CN(C)C)C=C(C(=O)OC)C(=O)OC)C(=O)OC | 5 | -3 | 0 | 0 | nt | nt
CC1=C(C(=O)OCc2ccc([N+](=O)[O-])cc2)N2C(=O)C(NC(=O)Cc3ccccc3)C2SC1 (stereo not drawn) | 50* | 1 | 0 | -2 | 40* | -3
CN(C)c1cc[n+](CC(=O)Nc2ccc(OC(F)F)cc2)cc1 | 48* | -1 | 0 | 11 | 65* | -3
COc1ccc(N(CC(=O)N2CCCCCC2)S(=O)(=O)c2ccccc2[N+](=O)[O-])c(OC)c1 | 50* | 2 | 0 | 17 | 62* | -2
CC1CCCCN1CCCNC(=O)c1nn(C)c2c1CS(=O)(=O)c1ccccc1-2 (stereo not drawn) | -4 | -4 | 0 | -6 | nt | nt
Cc1ccc(/C=N/n2c(-c3cccnc3)n[nH]c2=S)o1 | -2 | 1 | 0 | 39 | nt | nt
CC(C)C(NC(=O)c1ccccc1)c1nnc(SCC(=O)NC2CCCC2)n1C (stereo not drawn) | -1 | -5 | 0 | -4 | nt | nt
Nn1cc(-c2ccccc2)nc1SCC(=O)Nc1ccc(S(N)(=O)=O)cc1 | -6 | -3 | -1 | -6 | nt | nt
CCN1CCN(c2ccc(NC(=O)c3ccc(Cl)c(S(=O)(=O)N4CCCC4)c3)cc2)CC1 | 40* | 1 | nt | 1 | 15 | nt
CCN(CC)CCNC(=O)c1ccc(NC(=O)C2CC(=O)N(c3ccc4c(c3)OCCO4)C2)cc1 (stereo not drawn) | 48* | -4 | -1 | 5 | 52* | -4
O=C1C2C(C(=O)N1/N=C/c1cc([N+](=O)[O-])ccc1O)C1C=CC2C12CC2 (stereo not drawn) | -7 | -1 | 0 | -1 | nt | nt
CC(C)N1CC(O)=C(c2ccccc2)C1=N | 74* | -3 | -1 | -3 | -1 | 4
NC(=O)c1cc([N+](=O)[O-])ccc1NCc1cccnc1 | 3 | 2 | 0 | -5 | nt | nt
CCOC(=O)c1ccc2c(c1)C1C=CCC1C(C(=O)O)N2 (stereo not drawn) | 98 | 0 | 0 | 88 | nt | nt
SMILES | A3A deaminase | MIN6 prolif | Bfl-1 A1 inh | A3G deaminase | APOBEC3A confirm | UDG ctr A3A
CCOC(=O)c1c(NC(=O)c2ccc(N3C(=O)[C@@H]4[C@H](C3=O)[C@H]3C=C[C@@H]4C3)cc2)sc2c1CC(C)CC2 (stereo partly drawn) | 91* | -4 | 0 | -5 | 6 | 6
COc1ccc(C(=O)NC2CCc3ccccc32)cc1OC1CCN(C(C)C)CC1 (stereo not drawn) | -3 | -1 | 1 | -7 | nt | nt
COc1ccccc1CCNC(=O)C(=O)NCC1OCCN1S(=O)(=O)c1ccc(C)cc1 (stereo not drawn) | -8 | -1 | 0 | -5 | nt | nt
COc1ccc(S(=O)(=O)N2CCCCC2)cc1NC(=O)c1ccc([N+](=O)[O-])o1 | 5 | -6 | 0 | -9 | nt | nt
COc1ccc(S(=O)(=O)N2CCCOC2CNC(=O)C(=O)NCc2ccncc2)cc1 (stereo not drawn) | -4 | 3 | 0 | -4 | nt | nt
CCc1ccc(-c2csc(NC(=O)C3=COCCO3)n2)cc1 | 2 | -8 | -6 | -6 | nt | nt
O=C(OCc1cc(=O)n2c(n1)sc1ccccc12)c1ccc(O)cc1O | 62* | -1 | 0 | 23 | 23* | 0
Cc1nn(C)c(C)c1NS(=O)(=O)c1c(C)n[nH]c1C | -2 | 1 | -2 | -8 | nt | nt
Cc1cc(C(=O)NCc2ccc(C(=O)O)o2)c(C)o1 | 47* | -1 | 0 | 16 | 48* | 5
O=C(CCN=C1NS(=O)(=O)c2ccccc21)Nc1ccc(Cl)cc1F | 0 | 0 | 1 | -2 | nt | nt
COc1ccc(C(=O)C[N+]2(C)CCOCC2)cc1 | 64* | -1 | 0 | 20 | 67* | -2
CCN1CCN(c2ccc(S(=O)(=O)N3CCOCC3)cc2NC(=O)c2ccc(C(F)(F)F)cc2)CC1 | 60* | -2 | 0 | 5 | 27 | nt
Cn1c(Cc2ccccc2)nnc1SCCC(=O)Nc1ccccc1 | 69* | -3 | 1 | 16 | 74* | -4
CSc1nc2sc3c(c2c(=O)n1C1CCCCC1)CCN(C)C3 | 47* | 3 | 1 | 19 | 20 | nt
COc1ccc(OCC(O)CNC(=O)c2sccc2Cl)cc1 (stereo not drawn) | -4 | -1 | 0 | -3 | nt | nt
CCn1c(SCC(=O)Nc2ccc(OC)c(S(=O)(=O)N3CCCCC3)c2)nnc1C1CC1 | 2 | 1 | nt | -9 | nt | nt
CN1CC[n+]2c(CN3C(=O)c4ccccc4C3=O)csc21 | 51* | -3 | -1 | 27 | 79* | 5
COc1ccc2c(c1)c(=O)oc1cc(OCC(=O)N3CCc4ccccc4C3)ccc12 | 45* | -1 | 0 | 11 | 71* | -2
Cc1cccnc1NC(=O)CNC(=O)C12CC3CC(CC(C3)C1)C2 | -4 | 0 | 0 | -6 | nt | nt
CN(C)c1ccc(O)c2c1CC1CC3C(N(C)C)C(=O)C(C(N)=O)=C(O)[C@@]3(O)C(=O)C1=C2O (stereo partly drawn) | 40* | -3 | 0 | -3 | -1 | -3
CCN1CCN(C(=O)Cn2nc(C)c3sc4ccccc4c3c2=O)CC1 | -1 | -2 | 1 | -5 | nt | nt
CCN1CCN(C(=O)c2ccc(Cl)c(S(=O)(=O)N3CCOCC3)c2)CC1 | 41* | -1 | 1 | 12 | 14* | 2
CCn1c(/C=C/N(C)c2ccccc2)[n+](CC)c2ccc(Cl)cc21 | 42* | -4 | 0 | 19 | 64* | -2
Cc1cc(C(=O)NCC(C)(C)N2CCOCC2)c(C)o1 | -7 | 3 | -1 | -10 | nt | nt
O=C(CN1C(=O)COc2ccc(Cl)cc21)Nc1nccs1 | 3 | 0 | -1 | -1 | nt | nt
